For 40 compounds, growth results are on record in PubChem BioAssay (NCI).

The panel holds about 83,000 compounds, 20% with a hit somewhere; the sample as a whole holds those more often.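 48-hour exposure, single concentration, 96-well plates; percent growth endpoint where 0 means no net growth. Active: below 10.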 Active and inactive are the calls of the source.

The test deals with ACHN renal. As to the kind of experiment: NCI-60 one-dose screen, 48 h (100 = growth as untreated, 0 = no growth, -100 = all killed). The following applies: 10 µM. The method, then:
Growth inhibition of the ACHN human tumor cell line is measured as a screen for anti-cancer activity. Cells are grown in 96 well plates and exposed to the test compound for 48 hours. Compounds are tested at a single concentration, which is 10^-5 M for most compounds. The reported endpoint is percent growth (GI% or GIPRCNT), where numbers from 0 - 100% represent growth inhibition, and numbers from -100% - 0 represent cell death. For example, a value of 40 represents 60% growth inhibition. A value of 0 means no net growth occurred over the course of the experiment. A value of -40 indicates 40% of cells at the beginning of the experiment died by the end of the experiment. A value of -100 means all cells are dead at the end of the experiment.
NCI-60 Human Tumor Cell Lines Screen was performed using the standard one-dose NCI protocol, which is described in more detail at https://dtp.cancer.gov/discovery_development/nci-60/default.htm.
Compounds with GIPRCNT values below 10 were considered active. Activity score was based on GIPRCNT using the following formula: […]
Score is 0 for GIPRCNT values of 100 or above, 50 for GIPRCNT values of 0, and 100 for GIPRCNT values of -100.
For the compound `CCC[Se]C(=O)c1ccc(C(=O)[Se]CCC)s1`, the growth was -63.3% (active).

In the case of `C[C@H]1[C@H](OC(=O)CCC(=O)N(CCCc2cn(-c3ccc(C#N)cc3)nn2)CCNc2ccnc3cc(Cl)ccc23)O[C@@H]2OC3(C)CC[C@H]4[C@H](C)CC[C@@H]1[C@@]24OO3`, the growth is 44.5% (inactive).

Take `CC[C@]12C=CCN3CC[C@@]4(c5ccc(OC)cc5N(C)[C@H]4[C@@](O)(C(=O)OC)[C@@H]1OC(=O)CCCC[P+](c1ccc(C)cc1)(c1ccc(C)cc1)c1ccc(C)cc1)[C@@H]32`: the growth was -99.3% (active). As for `COc1ccc(/C=C/C(=O)c2nc3ccccc3n2Cc2ccc(Br)cc2)cc1`, the figure is 77.5% (inactive); as for `Cc1c2oc3c(C)ccc(C(=O)N[C@@H]4C(=O)N[C@H](C(C)C)C(=O)N5CCC[C@H]5C(=O)N(C)CC(=O)N(C)[C@@H](C(C)C)C(=O)OC4C)c3nc-2c(C(=O)N[C@@H]2C(=O)N[C@H](C(C)C)C(=O)N3CC(=O)C[C@H]3C(=O)N(C)CC(=O)N(C)[C@@H](C(C)C)C(=O)OC2C)c(N)c1=O` (stereo not given in full), 2.84% (active).

Consider `CC(C)C[C@H](NC(=O)CNC(=O)C[C@H]1O[C@@H]2OC3(C)CC[C@H]4[C@H](C)CC[C@@H]([C@H]1C)[C@@]24OO3)B(O)O`, for which the growth was 7.48% (active). In the case of `C#CCCCN(CCNc1ccnc2cc(Cl)ccc12)C(=O)CCC(=O)O[C@@H]1O[C@@H]2OC3(C)CC[C@H]4[C@H](C)CC[C@@H]([C@H]1C)[C@@]24OO3`, the growth was 29.4% (inactive). Turning to `COc1cc(OC)c(/C=C/C(=O)c2nc3ccccc3n2Cc2ccc(F)cc2)c(OC)c1`, the growth is 75.2% (inactive). The figure for `C[C@H]1[C@H](OC(=O)CCC(=O)Nc2cnccn2)O[C@@H]2OC3(C)CC[C@H]4[C@H](C)CC[C@@H]1[C@@]24OO3` is 25.4% (inactive). As to `CC1=C(COCCOC(=O)c2ccc(S(=O)(=O)F)cc2)C2=C(C)C3(CC3)[C@@](C)(O)C(=O)C2=C1`, the growth is -19.3% (active).

For the compound `CC1=C2C(=C[C@@](C)(COP(=O)(Oc3ccccc3)Oc3ccccc3)[C@@H]2O)C(=O)[C@@](C)(O)C12CC2`, the growth was -56.8% (active). `O=C(NCCCCC(c1ccc(F)cc1)c1ccc(F)cc1)Nc1ccc([N+](=O)[O-])c(C(F)(F)F)c1`: the growth is -2.96% (active). As to `O=C(/C=C/c1ccco1)c1nc2ccccc2n1Cc1ccc(F)cc1`, the growth is 79.1% (inactive).

As to `CC(=C\C(=O)Oc1ccc2c3c1OC1C(O)CCC4(O)C(C2)N(CC2CCC2)CCC314)/C=C1\CCCc2ccccc21` (stereo not given), the growth is 84.9% (inactive). In the case of `CC(=O)Oc1ccccc1C(=O)[Se]C(=NC(C)C)NC(C)C`, the growth was -80.8% (active).

Turning to `CC(C)N=C([Se])NC(=O)c1ccccc1`, the growth was -51.2% (active). `CC[C@]12C=CCN3CC[C@@]4(c5ccc(OC)cc5N(C)[C@H]4[C@@](O)(C(=O)OC)[C@@H]1OC(=O)CCCC[P+](c1ccc(OC)cc1)(c1ccc(OC)cc1)c1ccc(OC)cc1)[C@@H]32`: the growth is -49.2% (active). Regarding `C#CC[Se]C(=O)c1ccc2n[se]nc2c1`, the growth is 35.6% (inactive). Consider `COc1ccc2cc([C@H](C)C(=O)[Se]CCC#N)ccc2c1`, for which the growth is -50% (active). Consider `CN(C)CCc1cn(C2CCC2)c2cccc(O)c12`, for which the growth was 84.6% (inactive). As to `O=C([Se]C1C=CCCC1)c1ccc(C(=O)[Se]C2C=CCCC2)s1` (stereo not given), the growth was -67% (active). As for `COc1cc2cc(C(=O)N3C[C@@H](CCl)c4c3cc(OC(=O)N3CCN(C)[C@@H]5CSSC[C@@H]53)c3ccccc43)[nH]c2c(OC)c1OC`, the growth was -41.3% (active).

On to `CC1=C(C=O)C2=C(C)C3(CC3)[C@@](C)(O)C(=O)C2=C1`, for which the growth was -61.1% (active). Consider `O=C(/C=C/c1ccco1)c1nc2ccccc2n1Cc1ccc(Br)cc1`, for which the growth was 48.7% (inactive). As for `CC[C@]12C=CCN3CC[C@@]4(c5ccc(OC)cc5N(C)[C@H]4[C@@](O)(C(=O)OC)[C@@H]1OC(=O)CCCC[P+](C1CCCCC1)(C1CCCCC1)C1CCCCC1)[C@@H]32`, the figure is 18.7% (inactive); as for `O=C(/C=C/c1ccc(Br)cc1)c1nc2ccccc2n1Cc1ccc(Br)cc1`, -38.2% (active). As for `CC(=O)Oc1ccccc1C(=O)NC([Se])=NC1CCCCC1`, the figure is 20.2% (inactive); as for `C[C@H]1[C@H](OC(=O)CCC(=O)N(CCCc2cn(-c3ccc(CN4CCOCC4)cc3)nn2)CCNc2ccnc3cc(Cl)ccc23)O[C@@H]2OC3(C)CC[C@H]4[C@H](C)CC[C@@H]1[C@@]24OO3`, 23.1% (inactive). Turning to `O=C(/C=C/c1cccc(Br)c1)c1nc2ccccc2n1Cc1ccc(Br)cc1`, the growth is -30.5% (active).

Regarding `O=C(/C=C/c1ccc(Cl)cc1)c1nc2ccccc2n1Cc1ccc(F)cc1`, the growth was 23.5% (inactive). As for `C#CC[Se]C(=O)c1ccc(C(=O)[Se]CC#C)s1`, the figure is 43.6% (inactive); as for `C[C@H]1[C@@H](CC(=O)N[C@@H](Cc2coc3ccccc23)B(O)O)O[C@@H]2OC3(C)CC[C@H]4[C@H](C)CC[C@@H]1[C@@]24OO3`, 13.2% (inactive); as for `COc1cc(OC)c(S(=O)(=O)N(CCCl)CCCl)cc1C(=O)/C=C/c1ccc(C)cc1`, 64.9% (inactive).

Turning to `C[C@H]1[C@@H](Oc2ccc(-c3cn(-c4ccnc5cc(Cl)ccc45)nn3)cc2)O[C@@H]2OC3(C)CC[C@H]4[C@H](C)CC[C@@H]1[C@@]24OO3`, the growth was 14.3% (inactive). `CC12OOC(C)(OO1)C2CCC(=O)NCCNc1ccnc2cc(Cl)ccc12` (stereo not given): the growth was 97% (inactive). Regarding `CCOP(=O)(OCC)C(NC(C)=O)C(=O)SCCN` (stereo not given), the growth was 112% (inactive). Consider `COC(=O)C[C@](O)(CCCC(C)C)C(=O)O[C@H]1C(OC)=C[C@@]23CCCN2CCc2cc4c(cc2[C@@H]13)OCO4`, for which the growth was -8.49% (active).

With `C[C@H]1[C@H](OC(=O)CCC(=O)N(CCCc2cn(-c3ccc([N+](=O)[O-])cc3)nn2)CCNc2ccnc3cc(Cl)ccc23)O[C@@H]2OC3(C)CC[C@H]4[C@H](C)CC[C@@H]1[C@@]24OO3`, the growth was 37.5% (inactive). For the compound `O=C(/C=C/c1ccc(F)cc1)c1nc2ccccc2n1Cc1ccc(F)cc1`, the growth is -45.4% (active). As for `COC(=O)c1ccc(-n2cc(CCCN(CCNc3ccnc4cc(Cl)ccc34)C(=O)CCC(=O)O[C@@H]3O[C@@H]4OC5(C)CC[C@H]6[C@H](C)CC[C@@H]([C@H]3C)[C@@]46OO5)nn2)cc1`, the growth was 36.3% (inactive).
